# In ChEMBL document CHEMBL4513216, “Probing the Open Global Health Chemical Diversity Library for Multistage-Active Starting Points for Next-Generation Antimalarials” (ACS Infect Dis, 2020):
# The whole screen tested about 69,000 compounds, of which about 8,600 (12%) showed an effect of 50% or more. This is one part of a sample in which strong results are shown more often than they occur.
# Test system: Plasmodium berghei
# Experiment: Screen against P. berghei liver stage (PbLuc), transformed with Luciferase, at 10uM
# Type: functional, HepG2
# Details: tested at 10 uM
row,SMILES,INHIBITION [%]
1,COc1ccc(NC(=O)NC(C)Cc2ccco2)cn1 (stereo unspecified),-41.2
2,CCCC(C#N)NC(=O)c1cc(Br)c2c(c1)OCCO2 (stereo unspecified),60.5
3,COc1ccc(F)cc1CN1CCC(O)(CN2CCCCC2)C1 (stereo unspecified),16.1
4,CN1C(=O)[C@@H]2CC[C@H]1CN(C(=O)c1nnc3n1CCCCC3)C2,-89.9
5,OC(CN(Cc1ccccc1)Cc1ccncc1)c1cccs1 (stereo unspecified),7.11
6,CC(NC(=O)Nc1nccs1)c1ccncc1 (stereo unspecified),5.91
7,Cc1cccc(C2(O)CCN(Cc3ccccc3N3CCCC3)CC2)c1,61
8,CC(=O)N1CCCCCC1C1CCN(Cc2nnc(C(C)(C)C)o2)CC1 (stereo unspecified),66.5
9,NC1(CNC(=O)c2cc3ccccc3[nH]2)CCCC1,-8.28
10,Cc1cc(N2CCCC2c2cnccn2)ncn1 (stereo unspecified),11.4
11,CCS(=O)(=O)CCNCc1cc(O)c2cc(C)cc(C)c2n1,45.8
12,COC1CN(C(=O)NC2CCCC2)CCC(=O)N(C)c2ccccc21 (stereo unspecified),56.3
13,Cc1cc(NCCO)nc(-c2ccccc2O)n1,-16
14,Cc1cc(=O)n2nc(Oc3ccc(Cl)c(C)c3)sc2n1,16.3
15,Cc1ccc(C(=O)N2CC(c3cccnc3)C2)cc1N1CCNC1=O,56.7
16,CC(C)(C)c1n[nH]c(C2CN(CCc3cccs3)CCO2)n1 (stereo unspecified),37.3
17,Cc1ccc(Cl)cc1NCc1nc2n(n1)CCCCC2,25.1
18,COCC(=O)N1C[C@H]2CNC[C@@]2(C(=O)NCc2nc(C)cc(C)n2)C1,1.45
19,CN(Cc1noc(C2CC2)n1)C1CCN(CCc2cccs2)C1 (stereo unspecified),43.2
20,O=C(C[C@@H]1COC[C@H]2CN(Cc3ccccn3)C[C@@H]12)N1CCOCC1,33
21,Cc1cc(=O)[nH]c(-n2nc(-c3ccccc3)cc2N)n1,65.2
22,CCN(CC)S(=O)(=O)N1CC[C@H](c2ccccc2)[C@@H]2[C@H]1CCCCN2C,73.1

row,SMILES,INHIBITION [%]
1,CC(=O)Nc1nc(C(=O)NCc2ccc(N3CCCCCC3)nc2)cs1,67.2
2,COCCN1C(=O)[C@@H]2CC[C@H]1CN(C(=O)COc1ccc(F)c(Cl)c1)C2,-102
3,Cc1cccc(CN2CCOCC3(CCN(C4CCOCC4)C3)C2)n1 (stereo unspecified),-34.9
4,Cc1nnc(CN2CCN(Cc3nccn3C)CC2)n1C,59.3
5,CCOc1ccc(Cl)c(C(=O)NC)n1,49
6,Cn1cccc1C(=O)N1CCCCC12CC(=O)N(c1cccnc1)C2 (stereo unspecified),-80.2
7,CN(C)CC1CCCCN1C(=O)c1ccc(N2CCOCC2)cc1 (stereo unspecified),23.4
8,CCn1cc(CN2CCCN(C(=O)c3c(C)oc(C)c3C)CC2)cn1,15.6
9,CCC(=O)N1CCN(c2nc(C)nc3c(C)nn(C)c23)CC1,27.5
10,CC(C)NC(=O)[C@H]1C[C@H]2CN(C(=O)NCc3ccccc3)C[C@@H]1O2,-43.8
11,CCCN1C[C@@H]2CC[C@H]1CN(Cc1ccc(Cn3cccn3)cc1)C2,-27.5
12,CC(C)N(CCS(C)(=O)=O)Cc1csc(Cc2ccc(Cl)cc2)n1,35
13,O=C(NCCC1=CCCCC1)NC1CCCc2c1cnn2CCO (stereo unspecified),62
14,Fc1ccc(C2CCCCN2Cc2cc(-c3ccccn3)no2)cc1 (stereo unspecified),51.8
15,NC(=O)CN1CCOCC(Cc2ccccc2Cl)C1 (stereo unspecified),11.1
16,Cc1c(CN2CCCC(C(=O)c3ccccc3)C2)cc(C#N)n1C (stereo unspecified),7.97
17,COc1ccc2c(c1)OCC(CNC(=O)c1cnc(NC(C)C)nc1)C2 (stereo unspecified),-42.8
18,CCCn1ccnc1-c1nccn1CCC(N)=O,29.8
19,Cc1nn(-c2ccccc2)nc1C(=O)NCC(c1ccsc1)N(C)C (stereo unspecified),57.2
20,CN(C)CC(=O)N1Cc2nnn(C)c2C(COCC2CC2)C1 (stereo unspecified),24
21,Cc1noc(CN(Cc2cccc(C#N)c2)Cc2ccco2)n1,-9.82
22,O=S(=O)(c1ccccc1N1CC(n2cccn2)C1)C(F)(F)F,43.5

row,SMILES,INHIBITION [%]
1,Cn1c(N)nnc1SCc1c(F)cccc1Br,55.4
2,CC(=O)N1CCCC2(CN(Cc3ccc(F)cc3)CCO2)C1 (stereo unspecified),-0.813
3,Cn1cc(CN2C[C@@H]3COC[C@]3(CNC(=O)c3ccco3)C2)cn1,52
4,CC(C)c1nnc2n1CCN(CC(=O)N1CCc3sccc3C1)C2,-12.915
5,CCN1CC(NC(=O)Nc2nc(C)n(C(C)C)n2)CC1=O (stereo unspecified),64.4
6,CN(Cc1ccccc1-n1cccn1)c1nc(N)nc2c1CCNCC2,-18
7,Cc1noc(C)c1CN(C)CC(c1cccs1)N1CCOCC1 (stereo unspecified),-54.6
8,CCCc1cc(C(=O)N2C[C@H]3CCC[C@@]3(CO)C2)[nH]n1,21.9
9,O=C(NC[C@H]1C[C@@H]2CN(C(=O)c3ccco3)C[C@@H]2O1)c1ccsc1,18.6
10,COc1cc(C)ccc1OCCC(=O)N1CCC(C(N)=O)C1 (stereo unspecified),-24.9
11,Cc1ccc2cccc(C(=O)NCCOCC3CC3)c2n1,-58.5
12,Cc1ccc(N2CC[C@H]3O[C@@H](C(=O)N4CCCO4)CC[C@H]32)nn1,92.1
13,Cc1nc(COC(=O)c2cccnc2C)no1,32
14,CCSCCC(C)N(C)C(=O)c1ccc2nncn2c1 (stereo unspecified),34.7
15,CSC1=Nc2c(cnn2-c2ccc(C)cc2)C2=NCCCN12,69.8
16,CC(CNC(=O)NCCCc1cc(N)n(-c2ccccc2)n1)N(C)C (stereo unspecified),30.3
17,Cc1cnc(C)c(-c2cccc(-c3ccn(CCN4CCCC4)n3)c2)n1,55.6
18,Cc1csc(Nc2cc(C3CCCCN3C)nc(C)n2)n1 (stereo unspecified),16.5
19,O=C(Nc1cnccn1)[C@H]1C[C@H]2OCC[C@H]2N(c2ncc(F)cn2)C1,60
20,CN(C)S(=O)(=O)N1C[C@@H]2C[C@H](C(=O)NCc3ccccc3)[C@H](C1)O2,21.5
21,O=C(Cc1ccccc1)NCCNC(=O)c1scnc1Cl,46.2
22,CN(C)C(=O)[C@@H]1C[C@@H]2CCN(C3CCOCC3)C[C@@H]2O1,14.5

row,SMILES,INHIBITION [%]
1,Cc1ccc(C(=O)N(C2CC2)C2CC(=O)NC2=O)cc1F (stereo unspecified),50.3
2,c1ccc(-c2nc3c(c(NCc4nnc5n4CCC5)n2)CCNC3)cc1,39.4
3,N#CCCN(CCC#N)C(=O)c1ccc(OCC2CC2)cc1,-77.9
4,Cc1ccccc1CCCN(C)S(C)(=O)=O,24.2
5,Cc1ccccc1C(=O)Nc1ccc(OC2CCN(C)CC2)cc1,10.7
6,CCc1nc(CSC2CCCN(c3cnn(C)c3)C2=O)cs1 (stereo unspecified),29
7,Cc1nc(N2CCOCC2)sc1C(=O)NCC(C)(C)N1CCCCC1,-4.87
8,COc1c(C2CCCN2C(=O)c2cnc[nH]2)c(C)nn1C (stereo unspecified),29.2
9,Cc1cnn(CCNCC(=O)NCCOc2ccc(Cl)cc2)c1,-0.96
10,c1cncc(N2CCO[C@H]3CN(CC4CCOC4)C[C@H]32)c1 (stereo partly specified),62
11,O=C1N(Cc2cccc(F)c2)CCC12CCCN(c1ncc(F)cn1)C2 (stereo unspecified),8.66
12,Cc1nccn1-c1ccc(N2CCC(NC(C)C(C)C)CC2)cc1 (stereo unspecified),25.8
13,OC(COc1ccccc1Br)COC1CCOCC1 (stereo unspecified),-42.8
14,COc1ccc2c(ccn2CCC(=O)Nc2n[nH]c(C(C)C)n2)c1,-45.5
15,COCC1CN(Cc2ccc(C)o2)Cc2nnn(CC3CC3)c21 (stereo unspecified),-8.19
16,CC(Nc1cccc2c1OCCO2)C(=O)Nc1ccc(S(N)(=O)=O)cc1 (stereo unspecified),-24.9
17,NC1(c2nc(-c3ccccc3)cc(=O)[nH]2)CCCCC1,-10.1
18,O=S(=O)(Cc1ccccc1F)NC(CO)c1ccco1 (stereo unspecified),45.1
19,COc1cccc(CNc2nc(C)cc(C)n2)c1OC,-11.7
20,CN(C)c1nccc(-c2c[nH][nH]c2=O)n1,42.6
21,CCCc1noc(CN2CCCC2c2noc(C3CC3)n2)n1 (stereo unspecified),40.9
22,OC1(c2cn(C3CCN(C4CCSC4)CC3)nn2)CCCC1 (stereo unspecified),-23

row,SMILES,INHIBITION [%]
1,Cc1cnc(C(=O)N2Cc3ncn(C)c3C(COCC(C)C)C2)cn1 (stereo unspecified),43
2,CCS(=O)(=O)N1C[C@@H](c2cc(O)nc(C)n2)[C@H](c2ccccc2F)C1,3.69
3,CCOc1ccc(CN(C)C(=O)NC(C)c2nncn2C)cc1 (stereo unspecified),-6.75
4,CCn1ncc2c1CN(C(=O)c1cc(C)oc1C)CC2COC (stereo unspecified),-12.1
5,O=C(c1ccc2[nH]cnc2c1)N1CCC(COc2ccccn2)CC1,32.3
6,COCCN1CCN(C(=O)C(c2cccc(F)c2)N(C)C)CC1 (stereo unspecified),41.5
7,COCCC(=O)N1C[C@H]2CN(Cc3cccc(C)c3)C(=O)[C@H]2C1,14.9
8,CCN1CCC2(COCc3cnc(-c4cccnc4)nc32)C1 (stereo unspecified),28.4
9,Cc1nc(C)n(C2CCCN(C(=O)c3csc(C(C)C)n3)C2)n1 (stereo unspecified),40.3
10,O=C(NCc1ccccc1F)C1=NOC2(CCNC2)C1 (stereo unspecified),7.65
11,Cc1cccc(CN2CCC3(CC2)CN(c2cccnc2)C(=O)CO3)n1,30.3
12,Cc1ccccc1OC1(C(=O)O)CCN(C(=O)CCc2ccco2)CC1,39.3
13,COc1cccc(N2CCN(Cc3ccc(NC(C)=O)cc3)CC2=O)c1,38.5
14,COc1cccc(-n2nc(C(C)=O)c(C(C)=O)c2C)c1,-17
15,CCN1CC2(CC1=O)CN(Cc1ccsc1)CCN(C(=O)C(C)C)C2 (stereo unspecified),20.9
16,Cc1ccc(C)c(OCC(=O)NC2CCN(c3ccccn3)CC2)c1,-43.2
17,CCc1ccc(C(=O)N2C[C@@H]3COC[C@@H](C(=O)NC)[C@@H]3C2)cc1,6.83
18,O=C(NCCc1c[nH]cn1)c1ccc2c(c1)C(=O)N(C1CC1)C2=O,-36.3
